# In PubChem BioAssay (EPA / NIEHS):
# Several values for one entry are separate records, joined by “and”; a condition that tells them apart may be missing. Equal values may be shown once. Records with an inconclusive call do not appear. Where a structure was tested more than once in an assay, its records may differ in their call. Activity calls are given as the source filed them. Rule for the calls, unless noted: active = hit-call score of the fitted dose curve at least 0.9, where 1 is the maximum; inactive = score below 0.9.
# Assays:
# [1] = IUF_NPC2c_oligodendrocyte_migration_120hr: Leibniz Research Institute for Environmental Medicine (IUF) 120-hour Neural Progenitor Cell Migration Assay for Oligodendrocyte Migration (NPC2c) (AID 2284297);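 note: O4-positive oligodendrocyte migration distance divided by radial glia migration distance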
# Summary of the method: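 Using fetal brain neural progenitor spheres differentiating in N2 medium at 37C, compounds were present for 120 h. Oligodendrocyte migration distance, normalized to radial glia migration, was measured from imaged O4 staining.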
# [2] = IUF_NPC2a_radial_glia_migration_120hr: Leibniz Research Institute for Environmental Medicine (IUF) 120-hour Neural Progenitor Cell Migration Assay for Radial Glia Migration (NPC2a) (AID 2284298)
# Summary of the method: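 Exposure of 0.3 mm primary hNPC spheres runs day 0 to 120 h with a half-volume medium change at day 3. Fixed cells get Hoechst staining; high-content analysis of nuclear positions yields radial glia migration distance per well, compared against DMSO controls.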
# [3] = IUF_NPC2a_radial_glia_migration_72hr: Leibniz Research Institute for Environmental Medicine (IUF) 72-hour Neural Progenitor Cell Migration Assay for Radial Glia Migration (NPC2a) (AID 2284299)
# Summary of the method: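 Radial glia migration (µm, sphere core edge to migration front, four directions averaged) from brightfield images at 72 h; hNPC spheres differentiating on PDL/laminin in N2 medium, compound exposure at 7 concentrations from plating.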
# [4] = IUF_NPC2b_neuronal_migration_120hr: Leibniz Research Institute for Environmental Medicine (IUF) 120-hour Neural Progenitor Cell Migration Assay for Neuron Migration (NPC2b) (AID 2284300)
# Summary of the method: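 Fetal human NPC spheres migrate on PDL/laminin during 120 h compound treatment; neuronal migration distance, glia-normalized, scored versus DMSO control.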
# [5] = IUF_NPC3_neuronal_differentiation_120hr: Leibniz Research Institute for Environmental Medicine (IUF) 120-hour Neuronal Differentiation Assay (NPC3) (AID 2284301)
# Summary of the method: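 Value is percent TUBB3-positive neurons among Hoechst-stained nuclei in the migration area, scored by trained CNN after 120 h differentiation. Primary hNPC spheres on poly-D-lysine/laminin, N2 medium, continuous dosing from day 0, half-refeed day 3; DMSO reference.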
# [6] = IUF_NPC4_neurite_length_120hr: Leibniz Research Institute for Environmental Medicine (IUF) 120-hour Neuronal Morphology Assay for Neurite Length (NPC4) (AID 2284302)
# Summary of the method: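 Neurite length, the mean in um across TUBB3-stained neurons, is derived by skeletonization of high-content images after 120 h differentiation. Compound exposure, 7 concentrations plus solvent control, ran from plating of hNPC spheres on poly-D-lysine/laminin, with medium half-replaced on day 3.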
# [7] = IUF_NPC5_oligodendrocyte_differentiation_120hr: Leibniz Research Institute for Environmental Medicine (IUF) 120-hour Oligodendrocyte Differentiation Assay (NPC5) (AID 2284304; active = hit-call score of the fitted dose curve at least 0.9, where 1 is the maximum;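 note: primary human fetal neural progenitor spheres plated to migrate and differentiate; share of O4-positive cells among Hoechst nuclei found by CNN image analysis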)
# Summary of the method: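 After plating on poly-D-lysine/laminin, fetal-derived hNPC spheres differentiated for 120 h at 37C in compound-containing N2 medium, refreshed by half on day 3. O4 immunostaining over Hoechst nuclei in the migration zone gave oligodendrocyte percentage relative to DMSO.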
# [8] = IUF_NPC4_neurite_area_120hr: Leibniz Research Institute for Environmental Medicine (IUF) 120-hour Neuronal Morphology Assay for Neurite Area (NPC4) (AID 2284305; active = hit-call score of the fitted dose curve at least 0.9, where 1 is the maximum)
# Summary of the method: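 Neurite area (pixels, nuclei excluded) of TUBB3-positive neurons from hNPC spheres differentiating 5 days under continuous exposure at 37 C, 5% CO2. High-content imaging; loss of signal versus DMSO control across 7 concentrations.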
# [9] = read-out: Vascular cell adhesion molecule 1 (VCAM1), VCAM1 (gene 7412); test: BSK_IMphg_VCAM1: BioMAP Diversity Plus: IMphg Assay for Vascular cell adhesion molecule 1 (VCAM1) Biomarker Activity (AID 2284286); details: primary human endothelial cells with macrophages
# Summary of the method: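 ELISA read-out of VCAM-1 on venular endothelial cell/macrophage co-cultures at 24 h post-treatment, with DMSO as baseline and positive-direction fitting. Parallel sulforhodamine B total-protein staining (560 nm) served as the overt cytotoxicity measure.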
# [10] = read-out: Intercellular Adhesion Molecule 1 (ICAM1), ICAM1 (gene 3383); test: BSK_hDFCGF_ICAM1: BioMAP Diversity Plus: hDFCGF Assay for Intercellular Adhesion Molecule 1 (ICAM1) Biomarker Activity (AID 2284287); details: primary human foreskin fibroblasts
# Summary of the method: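 ICAM-1 ELISA readout 24 h after dosing, DMSO as baseline, in human dermal foreskin fibroblast cultures. Cytotoxicity checked in parallel wells by SRB staining (0.1% SRB, 10% TCA fixation, 560 nm).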
# [11] = read-out: CD40, CD40 (gene 958); test: BSK_IMphg_CD40: BioMAP Diversity Plus: IMphg Assay for CD40 Biomarker Activity (AID 2284288); details: primary human endothelial cells with macrophages
# Summary of the method: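 ELISA read-out of cell-surface CD40 at 24 h in human venular endothelial cell/macrophage co-cultures. Activity fitted in the positive direction against DMSO; parallel SRB staining (560 nm) gauges overt cytotoxicity.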
# [12] = read-out: TIMP metallopeptidase inhibitor 2 (TIMP2), TIMP2 (gene 7077); test: BSK_hDFCGF_TIMP2: BioMAP Diversity Plus: hDFCGF Assay for TIMP metallopeptidase inhibitor 2 (TIMP2) Biomarker Activity (AID 2284289); details: primary human foreskin fibroblasts
# Summary of the method: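 Primary human foreskin fibroblasts in the hDFCGF system, dosed for 24 h; TIMP-2 level measured by ELISA, fitted in the positive direction against DMSO; cytotoxicity checked in parallel by sulforhodamine B total protein staining.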
# [13] = read-out: Interleukin-1 alpha (IL1a), IL1A (gene 3552); test: BSK_IMphg_IL1a: BioMAP Diversity Plus: IMphg Assay for Interleukin-1 alpha (IL1a) Biomarker Activity (AID 2284290); details: primary human endothelial cells with macrophages
# Summary of the method: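 IL-1α is quantified by ELISA at 24 h in the endothelial/macrophage IMphg co-culture, with gain of signal fitted relative to DMSO. Parallel SRB total-protein staining flags overt toxicity.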
# [14] = read-out: E-selectin (Homo sapiens) (UniProt P16581); test: BSK_IMphg_ESelectin: BioMAP Diversity Plus: IMphg Assay for Eselectin Biomarker Activity (AID 2284291); details: primary human endothelial cells with macrophages
# Summary of the method: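 Analysed against DMSO baseline in the positive fitting direction, this endpoint is an ELISA read of E-selectin. It comes from human venular endothelial cells co-cultured with macrophages, sampled 24 h post-dose.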
# [15] = BSK_IMphg_SRB: Viability Assessment in the BioMAP Diversity Plus: IMphg Assay (AID 2284292); details: primary human endothelial cells with macrophages;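 note: measured one day after compound addition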
# Summary of the method: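 SRB viability endpoint: cultures of human endothelial cells plus macrophages fixed with 10% TCA, stained with 0.1% SRB, read at 560 nm 24 h post-dosing. Only gain-of-signal fitted, relative to DMSO.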
# [16] = read-out: Macrophage colony-stimulating factor (MCSF), CSF1 (gene 1435); test: BSK_IMphg_MCSF: BioMAP Diversity Plus: IMphg Assay for Macrophage colony-stimulating factor (MCSF) Biomarker Activity (AID 2284293); details: primary human endothelial cells with macrophages
# Summary of the method: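 M-CSF was measured by ELISA in human venular endothelial cell/macrophage co-cultures dosed for 24 hours. Sulforhodamine B staining of parallel cultures assessed cytotoxicity; data fitted against DMSO baseline.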
# [17] = read-out: Interleukin-10 (IL10), IL10 (gene 3586); test: BSK_IMphg_IL10: BioMAP Diversity Plus: IMphg Assay for Interleukin-10 (IL10) Biomarker Activity (AID 2284294); details: primary human endothelial cells with macrophages
# Summary of the method: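 IL-10 read by ELISA after 24 h chemical exposure of primary human venular endothelial cell/macrophage cocultures, with DMSO as baseline. Parallel SRB staining (560 nm) gauged overt cytotoxicity.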
# [18] = BSK_IMphg_SRB.Mphg: Macrophage Viability Assessment in the BioMAP Diversity Plus: IMphg Assay (AID 2284295); details: primary human endothelial cells with macrophages
# Summary of the method: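 Cytotoxicity read-out: parallel cultures fixed with 10% TCA, stained with 0.1% sulforhodamine B, read at 560 nm. System combines venular endothelium and macrophages; sampled 24 h post-dosing, fitted positively relative to DMSO control.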
# [19] = read-out: Thrombomodulin, THBD (gene 7056); test: BSK_LPS_Thrombomodulin: BioMAP Diversity Plus: LPS Assay for Thrombomodulin Biomarker Activity (AID 2284296); details: primary human HUVEC with PBMC
# Summary of the method: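 Thrombomodulin on the surface of LPS-activated endothelial/PBMC co-cultures was quantified by ELISA at 24 hours post-dosing, with DMSO as baseline. Parallel SRB total-protein staining flagged overt cytotoxicity.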
# [20] = read-out: CD69, CD69 (gene 969); test: BSK_LPS_CD69: BioMAP Diversity Plus: LPS Assay for CD69 Biomarker Activity (AID 2284303); details: primary human HUVEC with PBMC
# Summary of the method: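 CD69 surface levels were read by ELISA after 24 h chemical treatment of an LPS-stimulated HUVEC plus PBMC co-culture; positive-direction fit against DMSO vehicle.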
# Sequence of E-selectin (Homo sapiens) (P16581 whole entry, looked up): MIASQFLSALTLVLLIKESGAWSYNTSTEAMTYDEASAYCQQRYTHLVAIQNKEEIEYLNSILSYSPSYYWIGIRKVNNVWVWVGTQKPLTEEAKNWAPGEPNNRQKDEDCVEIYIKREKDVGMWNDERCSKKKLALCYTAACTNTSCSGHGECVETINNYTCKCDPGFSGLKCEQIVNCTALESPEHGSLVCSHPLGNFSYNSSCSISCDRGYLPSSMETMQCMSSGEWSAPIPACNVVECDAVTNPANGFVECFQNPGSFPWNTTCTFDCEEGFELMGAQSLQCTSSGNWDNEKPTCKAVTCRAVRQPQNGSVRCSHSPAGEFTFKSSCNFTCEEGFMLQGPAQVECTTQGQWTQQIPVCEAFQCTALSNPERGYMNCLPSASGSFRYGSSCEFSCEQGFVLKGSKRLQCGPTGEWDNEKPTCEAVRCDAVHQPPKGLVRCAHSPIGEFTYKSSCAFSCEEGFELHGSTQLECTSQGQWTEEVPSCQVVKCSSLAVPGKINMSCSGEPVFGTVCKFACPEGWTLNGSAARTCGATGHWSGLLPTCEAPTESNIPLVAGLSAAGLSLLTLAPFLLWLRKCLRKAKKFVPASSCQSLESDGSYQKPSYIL
smiles,measurement,setting,value
CNC(=O)Oc1cccc2c1OC(C)(C)C2,outcome,[1],inactive
same,outcome,[2],inactive
same,outcome,[3],inactive
same,outcome,[4],inactive
same,outcome,[5],inactive
same,outcome,[6],inactive
same,outcome,[7],inactive
same,outcome,[8],inactive
OCCOCCO,outcome,[1],inactive
same,outcome,[2],inactive
same,outcome,[3],inactive
same,outcome,[4],inactive
same,outcome,[5],inactive
same,outcome,[6],inactive
same,outcome,[7],inactive
CC(C)(C)C(O)(CCc1ccc(Cl)cc1)Cn1cncn1 (stereo not given),outcome,[1],inactive
same,outcome,[3],inactive
same,outcome,[4],inactive
same,outcome,[5],inactive
same,outcome,[6],inactive
same,outcome,[7],inactive
same,outcome,[8],inactive
[O-][Cl+]O,outcome,[1],inactive
same,outcome,[2],inactive
same,outcome,[3],inactive
same,outcome,[4],inactive
same,outcome,[5],inactive
same,outcome,[6],inactive
same,outcome,[8],inactive
CCCCOC(=O)c1ccccc1C(=O)OCc1ccccc1,outcome,[1],inactive
same,outcome,[2],inactive
same,AC50,[3],18.5 µM (active)
same,outcome,[4],inactive
same,outcome,[5],inactive
same,outcome,[6],inactive
same,outcome,[8],inactive
CCNS(=O)(=O)C(F)(F)C(F)(F)C(F)(F)C(F)(F)C(F)(F)C(F)(F)C(F)(F)C(F)(F)F,AC50,[9],48 µM (active) and 49.6 µM (active)
same,AC50,[10],42.5 µM (active) and 48.4 µM (active)
same,AC50,[11],26.6 µM (active)
same,outcome,[11],inactive
same,AC50,[12],30 µM (active) and 46.5 µM (active)
same,outcome,[13],inactive
same,AC50,[14],10.8 µM (active) and 30 µM (active)
same,outcome,[15],inactive
same,outcome,[16],inactive
same,outcome,[17],inactive
same,AC50,[18],30 µM (active)
same,outcome,[18],inactive
same,AC50,[19],54.5 µM (active)
same,outcome,[19],inactive
same,AC50,[20],15.4 µM (active)
same,outcome,[20],inactive
CCC[CH2][Sn]([Cl])([CH2]CCC)[CH2]CCC,AC50,[1],0.325 µM (active)
same,AC50,[2],0.37 µM (active)
same,AC50,[3],0.386 µM (active)
same,AC50,[4],0.319 µM (active)
same,AC50,[5],0.284 µM (active)
same,AC50,[6],0.303 µM (active)
same,AC50,[7],0.12 µM (active)
same,AC50,[8],0.312 µM (active)
O=P(OCCCl)(OCCCl)OCCCl,outcome,[1],inactive
same,outcome,[2],inactive
same,outcome,[3],inactive
same,outcome,[4],inactive
same,outcome,[5],inactive
same,outcome,[6],inactive
same,outcome,[8],inactive
CC(C)COC(=O)c1ccccc1C(=O)OCC(C)C,outcome,[1],inactive
same,outcome,[2],inactive
same,outcome,[3],inactive
same,outcome,[4],inactive
same,outcome,[5],inactive
same,outcome,[6],inactive
same,outcome,[7],inactive
same,outcome,[8],inactive
COP(=S)(OC)SCN1C(=O)c2ccccc2C1=O,outcome,[1],inactive
same,outcome,[2],inactive
same,outcome,[3],inactive
same,outcome,[4],inactive
same,outcome,[5],inactive
same,outcome,[6],inactive
same,outcome,[7],inactive
same,outcome,[8],inactive
COC(=O)Nc1nc2ccccc2[nH]1,outcome,[1],inactive
same,AC50,[2],11.3 µM (active)
same,AC50,[3],8.09 µM (active)
same,outcome,[4],inactive
same,outcome,[5],inactive
same,AC50,[6],8.96 µM (active)
same,outcome,[8],inactive
